Data published in PubChem BioAssay (NCATS).
Where “and” joins values, the source holds several entries; their conditions need not be identical. Equal entries are not always repeated. Results filed as inconclusive are left out. Calls of active or inactive are those of the source. Unless noted, calls follow the shape of the dose curve; as a rule, active = well fitted curve in the direction sought with a large enough effect; inconclusive = small, poorly fitted or top-dose-only effect, or another doubt; inactive = no such curve, though single readings can be large; an effect the other way counts as inactive or inconclusive.

Experiments:
[1] = HPAF-II 24hr Apoptosis Induction qHTS against the NCATS CANVASS Library (AID 1347356); also: 0% is about no effect
Procedure, shortened: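 Luminescent caspase-3/7 signal (DEVD substrate, Caspase-Glo) served as read-out, taken 15 min after reagent addition to HPAF-II cells exposed 24 h to compounds.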

[2] = HEK293 18hr Apoptosis Induction qHTS against the NCATS CANVASS Library (AID 1347357); also: 0% is about no effect
Procedure, shortened: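 HEK293 cells (500 per well, DMEM with 10% FBS) were treated with natural products, incubated 18 hours at 37 degrees C, then caspase-3/7 activity was read by Caspase-Glo luminescence after 15 min at room temperature.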

[3] = HEK293 12hr Apoptosis Induction qHTS against the NCATS CANVASS Library (AID 1347361); also: 0% is about no effect
Procedure, shortened: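 Read-out: Caspase-Glo 3/7 luminescence (DEVD substrate), 15 min RT. Preceded by 12 h compound exposure of HEK293, 500 cells/well, 11-pt qHTS titration; doxorubicin titration as control.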

[4] = qHTS for ATAD5 Agonist screened against the NCATS CANVASS Library (AID 1347367);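 also: luciferase reporter driven by ATAD5 which rises upon DNA damage; 0% is about no effect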
Procedure, shortened: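 HEK293T cells stably carrying an ATAD5-controlled luciferase reporter (2000 cells/well) attached for 5 hr, then received compounds in an 11-point series for 16hr at 37C. Luminescence was read after a 30 min room-temperature reagent step.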

[5] = MCF7 Cancer Cell Toxicity qHTS against the NCATS CANVASS Library (AID 1347369)
Procedure, shortened: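 MCF7, 500 cells/well; cpds 11-pt qHTS; 72 hr, 37C/5% CO2; CellTiterGlo ATP luminescence.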

[6] = Inflammasome Signaling qHTS Counterscreen: IL-1-beta AlphaLISA counterscreen against the NCATS CANVASS Library (AID 1347381);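 also: cell-free check with purified IL-1β in medium and no THP-1 cells; 0% is about no effect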
Procedure, shortened: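 Cell-free interference check: compounds added to medium spiked with 4 pg purified IL-1β. Anti-IL-1β acceptor beads (6 ug/mL) with 0.6 nM biotinylated antibody added for 1 h at RT, then streptavidin donor beads (24 ug/mL) for 30 min in the dark. AlphaLISA read at 680/615 nm.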

[7] = Redox Reaction Profiling qHTS: Assay Interference Panel against the NCATS CANVASS Library (AID 1347401);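 also: 100% = activation by 2 µM chloranil control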
Procedure, shortened: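 Resazurin (5 uM) conversion to resorufin measured with 200 uM DTT in 50 mM HEPES pH 7.3, 50 mM NaCl. Compounds tested in 11-point qHTS series. Fluorescence (ex 525/em 598 nm) read before and after 15 min dark incubation.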

[8] = qHTS to identify inhibitors of the type 1 interferon - major histocompatibility complex class I in skeletal muscle: primary screen against the NCATS Mechanism Interrogation Plate v5.0 (MIPE) Libary (AID 1347411); also: nearly all actives have a fitted effect of over 65% in size; also: potency is read from the fitted curve at half-maximal effect;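 as to activity change, negative = inhibition: plate controls were vehicle for no effect and reference inhibitor for full effect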
Procedure, shortened: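 Luminescence from HiBiT-tagged endogenous HLA-B*08:01 served as the MHC class I read-out. CRISPR-engineered C25cl48 human myoblasts received 4.0 ng/ml IFN-beta plus compound for 24 hrs, with an 11-point, 1:3 series topping at 46 uM final.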

[9] = Primary qHTS for inhibitors of nuclear receptor binding SET domain protein 2 (NSD2) in an isogenic RCH-ACV NSD2 p.E1099K mutant (9B) (AID 1645876); also: nearly all actives have a fitted effect of over 70% in size; also: potency is read from the fitted curve at half-maximal effect
[10] = Primary qHTS for inhibitors of nuclear receptor binding SET domain protein 2 (NSD2) in an RCH-ACV wild type WT cells (2C) (AID 1645877); also: nearly all actives have a fitted effect of over 70% in size; also: potency is read from the fitted curve at half-maximal effect
[11] = target: Glutathione peroxidase 1 (Homo sapiens) (UniProt P07203); assay: Primary qHTS Assay for Inhibitors of Recombinant Selenoprotein Glutathione Peroxidase 1 (GPX1) (AID 1845191); also: nearly all actives have a fitted effect of over 65% in size
Procedure, shortened: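 Recombinant GPX1 (10 nM final) was preincubated with compound for 30 min at room temperature, then reacted with 1 mM GSH, 0.5 mM CHP, 0.5 mM NADPH and 100 nM glutathione reductase; NADPH fluorescence (340/450 nm) was read at 0 and 15 min.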

[12] = target: Phospholipid hydroperoxide glutathione peroxidase GPX4 (Homo sapiens) (UniProt P36969); assay: Primary qHTS Assay for Inhibitors of Recombinant Selenoprotein Glutathione Peroxidase 4 (GPX4) (AID 1845192); details: outcome: dose series up to 50 µM unless noted; also: nearly all actives have a fitted effect of over 65% in size; as to activity change, negative = inhibition: % is scaled to controls: 0 for no effect and ±100 for the full control effect
Procedure, shortened: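 GR-coupled readout: 100 nM GR, 1 mM GSH, 0.5 mM NADPH; NADPH fluorescence (ex 340/em 450 nm) read at t=0 and after 15 min RT. GPX4 200 nM, preincubated 30 min with compound; substrate 0.5 mM CHP.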

[13] = qHTS drug screen for cell cycle checkpoint inhibitors in PARPi-resistant BRCA-mutant ovarian cancer cell lines. (AID 1963452; calls by dose curve; also: potency is read from the fitted curve at half-maximal effect); details: PEO1/OlaR viability, CellTiter-Glo luminescence, 96 h; for Z-AUC: stronger effect = lower value
Procedure, shortened: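 PEO1, PEO4 and PEO1/OlaR ovarian cancer cells, 600 per well, exposed 96 h at 37C to a dilution series. Viability read by CellTiter-Glo luminescence, normalized to DMSO and empty wells; activity summarized as Z-AUC.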

[14] = qHTS assay to identify inhibitors of the type 1 interferon - major histocompatibility complex class I in skeletal muscle: Counter screen cell viability and HiBit confirmation (AID 1347412); details: iHSKM muscle cells + IFN-b, HiBiT or CellTiter-Glo, 24 h; for activity change, negative = inhibition: at 45.9 µM (top of the series); also: potency is read from the fitted curve at half-maximal effect; as to activity change, negative = inhibition: % is scaled to controls: 0 for no effect and ±100 for the full control effect; as to all read-outs here: nearly all actives have a fitted effect of over 60% in size
Procedure, shortened: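 HLA-B*08:01–HiBiT knock-in immortalized human myoblasts (C25cl48) stimulated with 4.0 ng/ml human IFN-beta and dosed with compound in a 12-point 1:3 titration (top final 46 uM). After 24 hrs at 37 C, HiBiT lytic luminescence or CellTiter Glo ATP read out.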

[15] = HPAF-II 18hr Apoptosis Induction qHTS against the NCATS CANVASS Library (AID 1347360); also: 0% is about no effect
Procedure, shortened: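 HPAF-II cells (500/well, DMEM + 10% FBS) were exposed to compounds for 18 hours at 37 degrees C. Caspase-3/7 activity was then read by Caspase-Glo 3/7 luminescence after 15 min at room temperature.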

[16] = target: Luciferin 4-monooxygenase (Photinus pyralis) (UniProt P08659); assay: Firefly luciferase counterscreen qHTS: Assay Interference Panel against the NCATS CANVASS Library (AID 1347363); also: 0% is about no effect
Procedure, shortened: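 Purified P. pyralis luciferase was added to compounds (11-point series) preincubated 15 min at room temperature with substrate containing 0.013 mM D-luciferin and 0.013 mM ATP; luminescence was read after 5 min.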

[17] = 10-beta competent E. coli microbial cell viability qHTS against the NCATS CANVASS Library (AID 1347376); also: 0% is about no effect
Procedure, shortened: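 E. coli 10-beta, 0.2 OD; cpds 11-pt; o/n 37C, 5% CO2; BacTiter-Glo 20 min RT; luminescence (ATP) = viable cells. Daunomycin ctrl.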

[18] = DH5-alpha competent E. coli microbial cell viability qHTS against the NCATS CANVASS Library (AID 1347377); details: outcome: dose series up to 46.1 µM unless noted
Procedure, shortened: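 qHTS, 11-pt; E. coli DH5-alpha, 0.2 OD; o/n 37C/5% CO2; BacTiter-Glo, 20 min RT; luminescence.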

[19] = HPAF-II 12hr Apoptosis Induction qHTS against the NCATS CANVASS Library (AID 1347358); also: 0% is about no effect
Procedure, shortened: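 500 HPAF-II cells/well; cmpds 11-pt; 12 hr, 37 degrees C/5% CO2; Caspase-Glo 3/7 added, 15 min RT dark; luminescence read. Doxorubicin titration as control.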

[20] = qHTS for H2AX Agonists against the NCATS CANVASS Library (AID 1347378); also: potency is read from the fitted curve at half-maximal effect
Procedure, shortened: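 CHO-K1 cells were plated overnight at 37C, then exposed to compounds (concentration series, 0.76% DMSO final) for 3 hr at 37C. Lysates received Eu-cryptate anti-pH2AX (S139) and d2 anti-H2AX antibodies; after 24 hr at room temperature, TR-FRET 665/620 nm ratio was read.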

[21] = measured here: PEO1 parental Z-AUC

Chain of Phospholipid hydroperoxide glutathione peroxidase GPX4 (Homo sapiens) (P36969 whole entry, looked up): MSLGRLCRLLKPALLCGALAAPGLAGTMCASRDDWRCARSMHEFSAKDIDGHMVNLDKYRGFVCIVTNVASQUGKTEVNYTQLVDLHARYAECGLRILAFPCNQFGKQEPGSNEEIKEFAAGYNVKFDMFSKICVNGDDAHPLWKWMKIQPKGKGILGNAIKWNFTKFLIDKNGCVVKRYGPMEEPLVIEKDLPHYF
Chain of Glutathione peroxidase 1 (Homo sapiens) (P07203 whole entry, looked up): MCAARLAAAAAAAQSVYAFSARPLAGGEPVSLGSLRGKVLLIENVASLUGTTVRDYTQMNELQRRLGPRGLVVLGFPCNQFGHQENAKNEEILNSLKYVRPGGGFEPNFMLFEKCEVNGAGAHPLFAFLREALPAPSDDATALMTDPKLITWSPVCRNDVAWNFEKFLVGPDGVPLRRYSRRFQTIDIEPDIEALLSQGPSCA
Chain of Luciferin 4-monooxygenase (Photinus pyralis) (P08659 whole entry, looked up): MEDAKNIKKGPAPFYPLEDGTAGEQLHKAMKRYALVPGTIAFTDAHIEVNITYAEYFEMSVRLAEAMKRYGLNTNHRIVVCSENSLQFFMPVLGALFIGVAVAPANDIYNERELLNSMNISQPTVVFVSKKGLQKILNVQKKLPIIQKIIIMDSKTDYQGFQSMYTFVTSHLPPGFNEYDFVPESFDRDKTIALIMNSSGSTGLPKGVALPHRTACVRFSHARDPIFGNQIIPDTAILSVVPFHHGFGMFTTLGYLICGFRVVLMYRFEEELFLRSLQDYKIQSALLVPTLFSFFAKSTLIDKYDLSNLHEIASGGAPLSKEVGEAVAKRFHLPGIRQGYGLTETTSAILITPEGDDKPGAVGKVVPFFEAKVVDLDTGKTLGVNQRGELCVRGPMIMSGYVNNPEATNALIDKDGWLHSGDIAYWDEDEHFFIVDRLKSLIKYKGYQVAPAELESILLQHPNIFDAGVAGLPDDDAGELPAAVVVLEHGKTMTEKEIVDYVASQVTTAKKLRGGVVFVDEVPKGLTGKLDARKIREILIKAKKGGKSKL

CC[C@@H]1[C@H](C)[C@H](c2cc(OC)c(OC)cc2OC)[C@@H](C)[C@H](c2cc(OC)c(OC)cc2OC)[C@]12C=C(OC)C(=O)C=C2OC
inactive: outcome [1] | Potency [2] | outcome [3] | Potency [4] | Potency [5] | outcome [6] | Potency [7]

CS[C@H]1SC[C@@H]2C(=O)N(C)[C@H](C(C)C)C(=O)OC[C@H](NC(=O)c3cnc4ccccc4n3)C(=O)N[C@H](C)C(=O)N(C)[C@H]1C(=O)N(C)[C@H](C(C)C)C(=O)OC[C@H](NC(=O)c1cnc3ccccc3n1)C(=O)N[C@H](C)C(=O)N2C
-3.58: Z-AUC [13, 21]
inactive: Potency [11] | Potency [12] | activity change, negative = inhibition ([14]; Viability) 4.37%
active: Potency [8] 10.4 nM | Potency [9] 0.0015 µM | Potency [10] 0.001 µM | Potency [13] 0.0087 µM | Potency ([14]; HiBiT) 0.0125 µM
-3.11: Z-AUC ([13]; measured here: PEO4 Z-AUC)

C[C@H](CCC(O)C(C)(O)CO)[C@@]1(O)CC[C@@]2(C)C3=C(CC[C@@]21C)[C@@]1(C)CCC(OC(=O)CCC(=O)O)C(C)(C)[C@@H]1CC3 (some centres undefined)
inactive: outcome [1] | Potency [2] | Potency [15] | outcome [3] | Potency [16] | Potency [4] | Potency [5] | outcome [17] | outcome [18] | outcome [6] | Potency [7]

CN[C@@H](C)C(=O)N[C@@H]1C(=O)N(Cc2c(C)ccc3ccccc23)c2ccc(C#N)cc2N(C(C)=O)[C@H]1C
inactive: Potency [8]

O=C(/C=C/C#Cc1cccc(NS(=O)(=O)c2ccccc2)c1)NO
active: Potency [8] 2550 nM | Potency [9] 0.456 µM | Potency [10] 0.574 µM | Potency ([14]; HiBiT) 6.25 µM
-0.647: Z-AUC ([13]; measured here: PEO4 Z-AUC)
inactive: Potency [11] | Potency [12] | Z-AUC [13] -0.732 | activity change, negative = inhibition ([14]; Viability) -1.87%
-0.336: Z-AUC [13, 21]

CC(C)[C@@H]1CC(=O)c2coc3c2[C@H]1C[C@@H](C)C3=O
inactive: outcome [1] | Potency [2] | Potency [19] | Potency [15] | outcome [3] | Potency [16] | Potency [4] | Potency [5] | outcome [17] | outcome [18] | Potency [20] | outcome [6] | Potency [7]

CCc1c(-c2ccccc2C)nc2c(C#N)c[nH]n2c1=O
inactive: Potency [9] | Potency [10] | Potency [11] | Potency [12] | Z-AUC [13] 1.17 and -0.599 | activity change, negative = inhibition ([14]; Viability) 16.2% and -8.52%
active: Potency [8] 829 nM and 1.31 µM | Potency ([14]; HiBiT) 1.4 µM and 787 nM
1.23 and -0.433: Z-AUC [13, 21]
1.49 and -0.54: Z-AUC ([13]; measured here: PEO4 Z-AUC)

C=C1C(=O)O[C@H]2[C@H]1CCC(C)=C1CC[C@@](C)(O)[C@@H]12
inactive: outcome [1] | Potency [2] | Potency [19] | Potency [15] | outcome [3] | Potency [4] | outcome [17] | outcome [18] | outcome [6] | Potency [7]
active: Potency [20] 27.3 µM

C/C(=C\[C@H](C)C(=O)C[C@H](O)CC1CC(=O)NC(=O)C1)[C@@H]1OC(=O)CCCC/C=C/[C@@H](O)C[C@@H]1C
inactive: outcome [1] | Potency [2] | Potency [19] | Potency [15] | outcome [3] | Potency [16] | Potency [4] | Potency [5] | outcome [17] | outcome [18] | Potency [20] | outcome [6] | Potency [7]

COc1ccc([C@@H]2c3cc4c(cc3C[C@H](C)C2C)OCO4)cc1OC (some centres undefined)
inactive: outcome [1] | Potency [2] | Potency [19] | Potency [15] | outcome [3] | Potency [16] | Potency [4] | Potency [5] | outcome [17] | outcome [18] | Potency [20] | outcome [6] | Potency [7]

COc1cc2c(NC3CCN(C4CCCCC4)CC3)nc(N3CCCN(C(C)C)CC3)nc2cc1OCCCN1CCCCC1
inactive: Z-AUC [13] 1.47
0.674: Z-AUC ([13]; measured here: PEO4 Z-AUC)
1.1: Z-AUC [13, 21]
active: Potency [8] 11700 nM | Potency [9] 4.68 µM | Potency [10] 5.25 µM | Potency ([14]; HiBiT) 17.6 µM | Potency ([14]; Viability) 24.9 µM

C=C1C[C@H]2O[C@@H]3[C@@H]4[C@H](CC[C@@](C)(O)[C@@H]42)[C@H](C)COC3(C)[C@@H](OC(=O)CCCCCCC)C[C@H]1O (some centres undefined)
inactive: outcome [1] | Potency [2] | Potency [19] | Potency [15] | outcome [3] | Potency [16] | Potency [4] | outcome [17] | outcome [18] | Potency [20] | outcome [6] | Potency [7]

O=C(/C=C/c1ccc(CN(CCO)CCc2c[nH]c3ccccc23)cc1)NO
-1.27: Z-AUC ([13]; measured here: PEO4 Z-AUC)
-1.35: Z-AUC [13, 21]
inactive: Potency [11] | Potency [12] | activity change, negative = inhibition ([14]; Viability) -12.6%
active: Potency [8] 186 nM | Potency [9] 0.132 µM | Potency [10] 0.132 µM | Potency [13] 0.174 µM | Potency ([14]; HiBiT) 0.198 µM

CC1=C[C@H]2[C@H]3C(=O)C(c4ccc(O)cc4)=C[C@@]3(c3ccc(O)cc3)[C@@H]1C(=O)[C@]2(C)O
inactive: outcome [1] | Potency [2] | Potency [19] | Potency [15] | outcome [3] | Potency [4] | Potency [5] | outcome [17] | outcome [18] | Potency [20] | outcome [6] | Potency [7]

C=C[C@]1(C)CC[C@@H]([C@H](C)C(=O)/C=C/C(C)(C)O)O1
inactive: outcome [1] | Potency [2] | Potency [19] | Potency [15] | outcome [3] | Potency [16] | Potency [4] | Potency [5] | outcome [17] | outcome [18] | Potency [20] | outcome [6] | Potency [7]
